Measurements as given in the supplement of paper PMC10849652.
Of roughly 8,800 targets only a part is listed; those with a hit were picked by preference. About 0.5% of all pairs of compound and target were hits. A number with no mark means an inactive call.

Columns and labels:
Assay in all cases: log2 fold change, soluble protein after heating vs DMSO (PISA); higher = thermal stabilisation; K562 lysate, 10 uM; active = over 0.2 and 3.5 SD of the protein, either way, in both replicates (recomputed)
nilotinib = compound: Cc1cn(-c2cc(NC(=O)c3ccc(C)c(Nc4nccc(-c5cccnc5)n4)c3)cc(C(F)(F)F)c2)cn1 [nilotinib]
Method in brief: (§1)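 K562 pellets were dounce-homogenised in PBS pH 7.4 with 1 mM MgCl2, and the crude extract at 1 mg/mL protein was treated with 10 μM compound for 30 min. Aliquots were heated for 3 min across 48°C-58°C, pooled, and brought to 0.5% NP-40 at 4°C; soluble protein was the supernatant after 21,000xg for 90 min. Soluble protein was quantified by TMTpro 16plex LC-MS/MS with channel sums equalised, and reported as log2 fold change in thermal stability against DMSO controls, with values from duplicates.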

[1] = compound: Cc1nc(Nc2n[nH]c3c2CN(C(=O)N[C@H](CN(C)C)c2ccccc2)C3(C)C)c2sccc2n1
Method in brief: as §1

dasatinib = compound: Cc1nc(Nc2ncc(C(=O)Nc3c(C)cccc3Cl)s2)cc(N2CCN(CCO)CC2)n1 [dasatinib]
Method in brief: as §1

[2] = compound: Cc1ncc(-c2ccnc(Nc3ccc(S(C)(=O)=O)cc3)n2)n1C(C)C
Method in brief: as §1

[3] = compound: Cn1cc(-c2ccc3c(c2)CCN3C(=O)Cc2cccc(C(F)(F)F)c2)c2c(N)ncnc21
Method in brief: as §1

quisinostat = compound: Cn1cc(CNCC2CCN(c3ncc(C(=O)NO)cn3)CC2)c2ccccc21 [quisinostat]
Method in brief: as §1

tipifarnib = compound: Cn1cncc1[C@@](N)(c1ccc(Cl)cc1)c1ccc2c(c1)c(-c1cccc(Cl)c1)cc(=O)n2C [tipifarnib]
Method in brief: as §1

[4] = compound: NC(=O)Nc1cc(-c2cccc(F)c2)sc1C(=O)N[C@H]1CCCNC1
Method in brief: as §1

[5] = compound: NC(=O)c1cnc(N[C@@H]2CCCC[C@@H]2N)nc1Nc1cccc(-n2nccn2)c1
Method in brief: as §1

[6] = compound: NC1(c2ccc(-c3nc4ccn5c(=O)[nH]nc5c4cc3-c3ccccc3)cc2)CCC1
Method in brief: as §1

[7] = compound: NCC(=O)Nc1ccc(-n2nc(C(F)(F)F)cc2-c2ccc3c(ccc4ccccc43)c2)cc1
Method in brief: as §1

vorinostat = compound: O=C(CCCCCCC(=O)Nc1ccccc1)NO [vorinostat]
Method in brief: as §1

silmitasertib = compound: O=C(O)c1ccc2c(c1)nc(Nc1cccc(Cl)c1)c1ccncc12 [silmitasertib]
Method in brief: as §1

[8] = compound: O=C1NC(=O)C(c2cnc3ccccn23)=C1c1cn2c3c(cc(F)cc13)CN(C(=O)N1CCCCC1)CC2
Method in brief: as §1

entospletinib = compound: c1cn2cc(-c3ccc4cn[nH]c4c3)nc(Nc3ccc(N4CCOCC4)cc3)c2n1 [entospletinib]
Method in brief: as §1

Chain of UniProt Q8N4N3 (Q8N4N3 whole entry, looked up): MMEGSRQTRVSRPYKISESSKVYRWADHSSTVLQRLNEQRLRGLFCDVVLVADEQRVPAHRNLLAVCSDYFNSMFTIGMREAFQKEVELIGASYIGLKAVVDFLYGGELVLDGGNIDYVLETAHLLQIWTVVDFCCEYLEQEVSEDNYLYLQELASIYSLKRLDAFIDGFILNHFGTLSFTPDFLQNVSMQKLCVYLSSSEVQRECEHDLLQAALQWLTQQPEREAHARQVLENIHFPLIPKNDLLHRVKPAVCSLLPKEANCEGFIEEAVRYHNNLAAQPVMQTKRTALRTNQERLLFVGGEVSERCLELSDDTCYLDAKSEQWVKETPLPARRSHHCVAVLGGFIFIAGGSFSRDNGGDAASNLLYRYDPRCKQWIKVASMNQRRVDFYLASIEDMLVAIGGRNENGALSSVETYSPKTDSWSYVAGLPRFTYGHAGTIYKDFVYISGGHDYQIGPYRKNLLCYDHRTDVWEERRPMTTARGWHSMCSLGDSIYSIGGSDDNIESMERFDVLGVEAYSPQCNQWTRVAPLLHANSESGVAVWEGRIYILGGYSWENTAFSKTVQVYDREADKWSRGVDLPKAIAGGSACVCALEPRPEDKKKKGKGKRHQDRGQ
Chain of UniProt Q96EM0 (Q96EM0 whole entry, looked up): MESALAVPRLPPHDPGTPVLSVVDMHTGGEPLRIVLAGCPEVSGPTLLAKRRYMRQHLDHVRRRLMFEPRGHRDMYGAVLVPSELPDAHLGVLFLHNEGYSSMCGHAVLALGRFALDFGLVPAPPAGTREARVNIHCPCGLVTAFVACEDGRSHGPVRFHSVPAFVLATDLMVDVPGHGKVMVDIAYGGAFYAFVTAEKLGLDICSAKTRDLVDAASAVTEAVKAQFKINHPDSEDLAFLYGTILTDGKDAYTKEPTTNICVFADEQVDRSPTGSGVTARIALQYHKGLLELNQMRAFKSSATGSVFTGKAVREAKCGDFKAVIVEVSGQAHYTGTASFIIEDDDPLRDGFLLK
Chain of UniProt Q13601 (Q13601 whole entry, looked up): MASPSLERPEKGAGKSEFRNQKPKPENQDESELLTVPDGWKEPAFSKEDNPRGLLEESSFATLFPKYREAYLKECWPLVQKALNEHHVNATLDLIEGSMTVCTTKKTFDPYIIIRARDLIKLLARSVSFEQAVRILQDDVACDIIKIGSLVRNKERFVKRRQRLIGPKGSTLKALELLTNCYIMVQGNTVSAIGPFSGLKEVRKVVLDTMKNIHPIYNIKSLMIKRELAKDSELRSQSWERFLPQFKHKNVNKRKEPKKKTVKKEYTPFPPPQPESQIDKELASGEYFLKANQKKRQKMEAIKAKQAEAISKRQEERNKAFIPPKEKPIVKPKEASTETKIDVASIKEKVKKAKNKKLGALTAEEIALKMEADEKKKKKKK
Chain of UniProt Q9HD34 (Q9HD34 whole entry, looked up): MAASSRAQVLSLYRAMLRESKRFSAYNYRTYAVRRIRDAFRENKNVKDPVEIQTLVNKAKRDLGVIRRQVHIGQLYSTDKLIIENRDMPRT
Chain of UniProt P28482 (P28482 whole entry, looked up): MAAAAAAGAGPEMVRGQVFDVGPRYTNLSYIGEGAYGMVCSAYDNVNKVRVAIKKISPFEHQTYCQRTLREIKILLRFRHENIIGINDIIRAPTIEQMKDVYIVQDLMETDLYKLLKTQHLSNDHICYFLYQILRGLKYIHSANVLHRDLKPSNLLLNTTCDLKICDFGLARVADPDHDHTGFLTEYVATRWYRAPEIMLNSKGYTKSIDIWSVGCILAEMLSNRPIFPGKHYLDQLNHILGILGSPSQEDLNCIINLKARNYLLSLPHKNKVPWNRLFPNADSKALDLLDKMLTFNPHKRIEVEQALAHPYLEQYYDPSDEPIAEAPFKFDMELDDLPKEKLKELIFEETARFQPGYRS
Chain of UniProt Q16539 (Q16539 whole entry, looked up): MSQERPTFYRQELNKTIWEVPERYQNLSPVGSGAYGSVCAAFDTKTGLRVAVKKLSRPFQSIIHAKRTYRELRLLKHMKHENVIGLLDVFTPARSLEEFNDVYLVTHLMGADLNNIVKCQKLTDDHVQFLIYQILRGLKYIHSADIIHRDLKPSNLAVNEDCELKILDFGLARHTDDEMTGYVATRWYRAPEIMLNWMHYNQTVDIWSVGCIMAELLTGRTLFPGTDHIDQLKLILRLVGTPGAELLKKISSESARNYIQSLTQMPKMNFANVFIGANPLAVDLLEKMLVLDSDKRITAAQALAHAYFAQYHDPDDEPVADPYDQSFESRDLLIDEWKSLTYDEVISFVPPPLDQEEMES
Chain of UniProt P27816 (P27816 whole entry, looked up): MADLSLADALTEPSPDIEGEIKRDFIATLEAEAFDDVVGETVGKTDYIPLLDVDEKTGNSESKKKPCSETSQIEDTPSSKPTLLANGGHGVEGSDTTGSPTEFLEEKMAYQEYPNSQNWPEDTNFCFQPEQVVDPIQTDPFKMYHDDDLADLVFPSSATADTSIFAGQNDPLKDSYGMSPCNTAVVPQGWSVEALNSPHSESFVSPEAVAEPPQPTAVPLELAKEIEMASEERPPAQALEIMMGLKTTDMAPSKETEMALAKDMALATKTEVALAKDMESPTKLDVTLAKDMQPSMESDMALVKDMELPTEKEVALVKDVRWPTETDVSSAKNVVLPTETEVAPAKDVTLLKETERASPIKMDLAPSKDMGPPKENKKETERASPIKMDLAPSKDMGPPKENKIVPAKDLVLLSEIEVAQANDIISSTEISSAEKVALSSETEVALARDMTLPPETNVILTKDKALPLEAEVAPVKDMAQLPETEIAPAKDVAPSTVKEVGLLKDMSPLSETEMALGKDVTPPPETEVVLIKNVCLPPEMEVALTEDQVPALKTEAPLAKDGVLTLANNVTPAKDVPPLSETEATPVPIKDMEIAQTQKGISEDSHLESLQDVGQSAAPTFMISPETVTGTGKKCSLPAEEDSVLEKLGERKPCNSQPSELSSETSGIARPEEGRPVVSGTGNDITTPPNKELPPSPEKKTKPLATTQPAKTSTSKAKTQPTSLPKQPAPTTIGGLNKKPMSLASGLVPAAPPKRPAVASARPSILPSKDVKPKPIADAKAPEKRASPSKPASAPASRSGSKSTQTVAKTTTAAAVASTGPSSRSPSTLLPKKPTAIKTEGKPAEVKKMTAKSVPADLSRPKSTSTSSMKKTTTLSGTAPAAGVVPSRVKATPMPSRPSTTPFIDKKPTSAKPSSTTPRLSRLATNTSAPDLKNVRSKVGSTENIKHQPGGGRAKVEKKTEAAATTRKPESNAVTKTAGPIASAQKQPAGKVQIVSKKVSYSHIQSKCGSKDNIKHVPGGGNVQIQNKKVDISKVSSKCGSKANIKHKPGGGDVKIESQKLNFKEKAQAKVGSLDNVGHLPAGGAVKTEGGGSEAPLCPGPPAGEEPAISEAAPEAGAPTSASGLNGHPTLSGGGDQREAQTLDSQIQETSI
Chain of UniProt Q9H8H3 (Q9H8H3 whole entry, looked up): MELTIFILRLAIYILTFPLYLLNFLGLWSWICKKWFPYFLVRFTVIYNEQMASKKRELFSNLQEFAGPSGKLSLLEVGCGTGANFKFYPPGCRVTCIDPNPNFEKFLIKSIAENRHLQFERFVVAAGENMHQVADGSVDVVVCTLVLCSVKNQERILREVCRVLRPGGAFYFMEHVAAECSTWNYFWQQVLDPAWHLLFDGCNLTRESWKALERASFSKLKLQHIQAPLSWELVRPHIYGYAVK
Chain of UniProt Q1ED39 (Q1ED39 whole entry, looked up): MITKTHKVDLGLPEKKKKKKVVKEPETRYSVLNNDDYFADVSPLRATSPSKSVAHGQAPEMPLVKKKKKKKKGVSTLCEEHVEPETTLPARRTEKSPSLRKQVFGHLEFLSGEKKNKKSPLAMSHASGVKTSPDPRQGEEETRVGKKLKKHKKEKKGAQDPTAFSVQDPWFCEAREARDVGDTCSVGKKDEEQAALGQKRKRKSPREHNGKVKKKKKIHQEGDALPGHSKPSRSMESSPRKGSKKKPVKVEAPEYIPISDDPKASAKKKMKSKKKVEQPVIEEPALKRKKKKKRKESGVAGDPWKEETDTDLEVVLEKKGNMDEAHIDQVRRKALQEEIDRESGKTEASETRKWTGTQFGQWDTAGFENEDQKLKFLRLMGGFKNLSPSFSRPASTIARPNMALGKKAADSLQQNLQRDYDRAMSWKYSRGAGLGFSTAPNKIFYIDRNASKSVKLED
Chain of UniProt P40692 (P40692 whole entry, looked up): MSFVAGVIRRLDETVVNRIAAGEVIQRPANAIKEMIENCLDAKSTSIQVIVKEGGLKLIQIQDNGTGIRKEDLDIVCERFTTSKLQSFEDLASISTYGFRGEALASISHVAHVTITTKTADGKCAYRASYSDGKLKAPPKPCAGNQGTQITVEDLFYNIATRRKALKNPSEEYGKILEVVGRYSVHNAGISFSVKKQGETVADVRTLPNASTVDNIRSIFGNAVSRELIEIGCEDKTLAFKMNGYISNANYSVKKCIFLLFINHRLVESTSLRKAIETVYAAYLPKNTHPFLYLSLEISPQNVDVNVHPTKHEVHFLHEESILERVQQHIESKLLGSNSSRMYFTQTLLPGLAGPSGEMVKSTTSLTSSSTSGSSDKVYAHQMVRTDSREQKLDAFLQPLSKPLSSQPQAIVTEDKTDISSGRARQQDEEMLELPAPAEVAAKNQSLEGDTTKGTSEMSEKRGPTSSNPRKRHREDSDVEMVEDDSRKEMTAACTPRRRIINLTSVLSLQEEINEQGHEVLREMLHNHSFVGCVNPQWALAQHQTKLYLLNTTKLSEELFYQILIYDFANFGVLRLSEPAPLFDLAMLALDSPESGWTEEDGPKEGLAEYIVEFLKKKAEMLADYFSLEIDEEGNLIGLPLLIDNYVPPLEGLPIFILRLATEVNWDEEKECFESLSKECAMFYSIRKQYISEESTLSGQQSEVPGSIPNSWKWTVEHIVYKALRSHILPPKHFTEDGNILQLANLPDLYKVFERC

Target | log2 fold change (nilotinib) | log2 fold change [1] | log2 fold change (dasatinib) | log2 fold change [2] | log2 fold change [3] | log2 fold change (quisinostat) | log2 fold change (tipifarnib) | log2 fold change [4] | log2 fold change [5] | log2 fold change [6] | log2 fold change [7] | log2 fold change (vorinostat) | log2 fold change (silmitasertib) | log2 fold change [8] | log2 fold change (entospletinib)
MINK1 (UniProt Q8N4C8) | -0.227 | -0.206 | -0.077 | 0.199 | -0.016 | -0.062 | 0.289 | 0.782 (active) | -0.023 | 0.02 | -0.02 | -0.205 | -0.109 | 0.043 | 0.182
MCMBP isoform 2 (UniProt Q9BTE3) | 0.152 | -0.039 | 0.099 | -0.144 | -0.099 | -0.076 | 0.066 | -0.041 | 0.082 | -0.118 | -0.153 | -0.413 | -0.092 | 0.064 | -0.654
LYRM4 (UniProt Q9HD34) | 0.009 | -0.031 | -0.061 | 0.052 | -0.028 | -0.093 | -0.028 | 0.054 | -0.036 | -0.005 | 0.01 | 0.119 | -0.019 | 0.023 | 0.007
MAPK14 isoform 2 (UniProt Q16539) | 0.523 | 0.041 | 0.879 (active) | 0.037 | 0.033 | -0.031 | -0.039 | -0.035 | 0.076 | -0.018 | -0.06 | -0.328 | 0.291 | -0.092 | -0.015
MLH1 (UniProt P40692) | 0 | 0.014 | -0.007 | 0.03 | 0.031 | -0.043 | 0.005 | 0.061 | 0.067 | -0.046 | 0.04 | -0.312 (active) | 0.025 | 0.005 | 0.022
MED14 (UniProt O60244) | 0.027 | -0.013 | -0.012 | -0.015 | 0.011 | -0.021 | -0.013 | 0.011 | 0.015 | 0.047 | -0.01 | -0.21 (active) | -0.035 | 0.002 | -0.084
MORC3 (UniProt Q14149) | 0.001 | 0.012 | 0.006 | -0.015 | 0.046 | -0.018 | -0.01 | 0.037 | -0.017 | -0.004 | 0.008 | -0.303 (active) | -0.01 | 0.005 | 0.009
MAPK1 (UniProt P28482) | -0.042 | 0.205 | -0.014 | 0.091 | -0.01 | 0.07 | 0.011 | 0.01 | 0.088 | 0.003 | -0.027 | 0.039 | 0.042 | -0.005 | -0.039
MIF4GD isoform 3 (UniProt A9UHW6) | -0.036 | 0.031 | 0.056 | -0.015 | 0.039 | -0.04 | 0.016 | 0.052 | -0.032 | -0.007 | 0.008 | -0.232 (active) | 0.018 | -0.012 | -0.032
L3HYPDH (UniProt Q96EM0) | 0.019 | 0.015 | 0.073 | 0.001 | -0.003 | -0.053 | -0.002 | 0.033 | 0.015 | 0.009 | 0.023 | -0.31 (active) | 0 | -0.02 | -0.005
KIF22 (UniProt Q14807) | 0.041 | -0.021 | -0.023 | -0.029 | -0.055 | -0.451 (active) | -0.015 | 0.081 | -0.023 | -0.171 | 0.069 | 0.158 | -0.128 | 0.156 | 0.001
LYN (UniProt P07948) | 0.158 | 0.218 | 0.457 | -0.026 | 0.095 | -0.125 | -0.154 | 0.842 (active) | 0.084 | -0.037 | 0.025 | -0.305 | -0.058 | -0.108 | 0.149
KNOP1 (UniProt Q1ED39) | -0.09 | 0.055 | -0.028 | -0.095 | -0.001 | -0.169 | -0.01 | 0.007 | 0.048 | -0.062 | 0.019 | 0.063 | 0.005 | 0.03 | -0.035
MED8 isoform 2 (UniProt Q96G25) | 0.084 | -0.033 | -0.017 | -0.007 | 0.044 | -0.043 | 0.081 | -0.005 | 0.016 | 0.024 | 0.019 | 0.037 | -0.012 | -0.026 | 0
MCU (UniProt Q8NE86) | -0.044 | 0.012 | -0.065 | 0.072 | 0.006 | -0.054 | -0.096 | 0.011 | 0.025 | -0.085 | -0.037 | 0.04 | 0 | -0.072 | -0.016
KRR1 (UniProt Q13601) | -0.057 | 0.058 | -0.014 | 0.006 | 0.012 | -0.336 (active) | -0.039 | 0.018 | 0.022 | -0.08 | 0.013 | 0.02 | 0.013 | 0.101 | 0.011
KLHL36 (UniProt Q8N4N3) | 0.012 | -0.104 | -0.021 | 0.027 | 0.049 | 0.043 | 0.067 | 0.007 | -0.023 | -0.014 | 0.059 | -0.161 | 0.082 | -0.037 | -0.006
METTL7A (UniProt Q9H8H3) | 0.168 | 0.014 | 0.198 | -0.01 | 0.096 | -0.112 | 0.03 | -0.026 | -0.055 | -0.068 | 0.037 | 0.017 | -0.053 | 0.274 | -0.001
KLC1 isoform 6 (UniProt Q07866) | 0.009 | -0.017 | -0.021 | -0.009 | 0.009 | -0.014 | -0.005 | -0.014 | 0.002 | 0.017 | 0.024 | -0.231 (active) | -0.004 | -0.034 | 0.013
MAP4 isoform 5 (UniProt P27816) | -0.168 | -0.029 | -0.371 | 0.291 | 0.029 | -0.036 | -0.101 | 0.03 | -0.02 | -0.213 | 0.001 | 0.359 | 0.074 | 0.087 | 0.063
LBR (UniProt Q14739) | -0.026 | 0.015 | -0.04 | -0.004 | 0.003 | 0.065 | -0.03 | -0.048 | 0.006 | 0.08 | -0.121 | 0.17 | -0.001 | -0.076 | -0.009
